GLA inh pH 4.5 = blocks human alpha-galactosidase A at pH 4.5; P06280; purified enzyme, 4-MU-alpha-Gal fluorescence, pH 4.5; activity change, negative = inhibition, % at 105 µM; 230,000 tested, under 10 active; AID 1467;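 further: 0% = full activity with enzyme and -100% = basal without enzyme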
Target sequence (P06280 whole entry, looked up): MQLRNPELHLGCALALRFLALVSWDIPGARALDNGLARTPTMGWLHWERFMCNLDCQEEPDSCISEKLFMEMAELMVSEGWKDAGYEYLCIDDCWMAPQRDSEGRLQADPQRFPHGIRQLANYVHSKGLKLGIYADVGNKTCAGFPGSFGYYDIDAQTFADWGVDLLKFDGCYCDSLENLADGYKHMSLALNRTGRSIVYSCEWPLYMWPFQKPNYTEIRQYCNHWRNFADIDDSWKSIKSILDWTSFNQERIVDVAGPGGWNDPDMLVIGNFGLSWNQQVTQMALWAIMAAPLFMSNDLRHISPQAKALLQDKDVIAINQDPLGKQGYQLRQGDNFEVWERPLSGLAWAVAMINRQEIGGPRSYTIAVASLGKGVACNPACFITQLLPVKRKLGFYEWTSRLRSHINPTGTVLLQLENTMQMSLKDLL
aGal spleen mod = inhibits or activates alpha-galactosidase in human spleen homogenate | 240,000 compounds, 0.008% hits | AID 2107 | human spleen homogenate, 4MU-alpha-Gal fluorescence, 40 min | Potency, µM (series often up to 80 µM), for the others: at the highest dose activity change, negative = inhibition, actives largely listed as inhibitors;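 further: potency means the concentration at half of the fitted maximal effect; 0% = enzyme with vehicle and -100% = no enzyme basal signal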
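Fluorogenic readout (Ex 365/Em 440 nm) of 4-methylumbelliferone released from 1 mM 4-MU-alpha-galactoside by spleen homogenate, 40 min at 37C, pH 5.0. Data normalized to no-enzyme and enzyme controls; Hill-equation AC50 from compound titrations.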
HTT aggregate = mutant huntingtin aggregation inhibition | Potency, µM (highest dose often 46.1 µM), for the others: top-dose activity change, negative = inhibition, usual class: inhibitors | PC12 HttQ103-GFP aggregates, Acumen cytometry, 40 h | 220,000 compounds, 1.1% hits; further: potency means the concentration at half of the fitted maximal effect; on the % scale 0 is the no-effect control and ±100 the full control effect; nearly all actives have a fitted effect of over 60% in size
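PC12/HTTQ103-GFP, ecdysone-inducible; teb 100 nM; cpd qHTS titration; GFP aggregates read on laser cytometer, Ex 488/Em 500-530 nm.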
HTT ATP protect = cytoprotection in Huntington HTT-Q103 PC12 cell model. PC12 HTT-Q103 induced, cytoprotection, ATP luminescence, 40 h. Potency, µM (doses to about 56.4 µM), without a hit: cytoprotection (ATP increase), hits mostly activators. 230,000 compounds, 0.14% hits; further: potency means the concentration at half of the fitted maximal effect; % of control where 0% means no effect; nearly all actives have a fitted effect of over 45% in size
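Compounds were screened for protection of PC12 cells against cell death after tebufenozide induction (100 nM final) of mutant Huntingtin exon 1 (Q103) fused to GFP.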
Numbers without * were called inactive; ? = inconclusive; · = no result shown; [ ] = dose if it differs, or a comment. Sampled rows, rich in hits. Any-hit rate of the full collection: about 1.2%. The call rests on the fitted dose curve; in most records, active means well fitted curve in the direction sought with a large enough effect; inconclusive means small, poorly fitted or top-dose-only effect, or another doubt; inactive means no such curve, though single readings can be large; an effect the other way counts as inactive or inconclusive.

SMILES	GLA inh pH 4.5	aGal spleen mod	HTT aggregate	HTT ATP protect
CCC(=O)N1CCN(c2ccc(NC(=O)c3ccc([N+](=O)[O-])o3)cc2)CC1	12.5	-1.9%	-4.6%[9.22 µM]	9.2%[10 µM]
Cc1nc([N+](=O)[O-])c(Sc2nc3ccccc3n2C)n1Cc1ccccc1	-1.6	5.6%	10µM*	22.1%[10 µM]
COC(=O)Cc1ccc2sc(-c3ccccc3)nc2c1	2.5	2.6%	6.8%	10.5%[10 µM]
COc1oc(=O)c2cc(N)ccc2c1Cl	·	-9.1%	·	·
COc1ccc(C2=CC(c3ccc(F)cc3)n3nnnc3N2)cc1 (configuration not stated)	2.8	-1.2%	7.9%	-24.4%
CCOC(=O)c1sc(NC(=O)c2cc(-c3ccccc3)nc3ccccc23)c(C#N)c1C	-8.2	-1.1%	7.08µM*	-91.2%
CCN1/C(=C/C=C/C=C/c2sc3ccccc3[n+]2CC)Sc2ccccc21	?	1.6%	3.98µM*	-98.8%
Cc1cc(C)c2c(N)c(C(=O)c3ccccc3)sc2n1	-12.3	5.4%	-20.7%[9.22 µM]	-4.3%[10 µM]
COc1ccc2oc(-c3ccccc3)c(OC)c(=O)c2c1	-0.7	-1.0%	·	8.7%[1.9 µM]
CN(CC/C=C1/c2ccccc2CSc2ccccc21)CCCO	-5.9	-12.7%	?	·
O=C(NC1CCCC1)c1cc2nc(-c3ccccc3)cc(-c3ccccc3)n2n1	2.1	-4.9%	3.55µM*	-84.8%[10 µM]
Cc1ccc(S(=O)(=O)NCc2ccncc2)cc1	3.9	2.0%	3.55µM*	-6.4%
CCN(CC)Cc1c(O)ccc2c([N+](=O)[O-])c(C)n(-c3ccc(OC)cc3)c12	-3.8	-4.4%	5.01µM*	-11.7%[10 µM]
O=c1cc(CN2CCN(c3ccccc3F)CC2)c2cc3c(cc2o1)CCCC3	-0.6	5.1%	0.631µM*	1.12µM*
CO/N=C/c1ccc(N2CCN(C(=O)c3ccc(F)cc3)CC2)c([N+](=O)[O-])c1	-5.5	-8.5%	12.6µM*	8.2%[10 µM]
COc1cccc(/C=N/Nc2ncnc3scc(-c4ccccc4)c23)c1O	-7.9	1.3%	8.91µM*	·
N#CC(C#N)=NNc1ccc(S(=O)(=O)N2CCCCC2)cc1	-15.2	-16.8%	20µM*	0.5%[10 µM]
Cc1ccc(-n2c(-c3ccccc3)c[n+]3c2CCc2ccccc2-3)c(C)c1	1.5	-9.9%	3.16µM*	-75.2%
CC(=O)c1ccc(N/N=C(/C(N)=O)C2=NC(C)(C)Cc3ccccc32)cc1	-10.1	-17.3%	11.2µM*	-20.8%[10 µM]
CCCC(=O)OCCNc1cc(Sc2nccn2C)c2nonc2c1[N+](=O)[O-]	0.0	-2.6%	11.2µM*	-26.1%[10 µM]
O=C(Nc1ccc(N2CCN(C(=O)c3ccccc3)CC2)c(Cl)c1)c1ccc(Br)o1	1.9	-3.6%	11.2µM*	-69.3%
O=C(NC(NC(=S)Nc1c(Cl)cccc1Cl)C(Cl)(Cl)Cl)OCc1ccccc1 (configuration not stated)	?	0.9%	22.4µM*	-4.5%[10 µM]
Cn1nc(C(F)(F)F)c(C#N)c1N1CCN(c2ccccc2F)CC1	6.4	1.5%	-16.6%	4.3%
CC(C)C[C@H](NC(=O)[C@@H](Cc1c[nH]c2ccccc12)NC(=O)[C@H](Cc1ccc(O)cc1)NC(=O)[C@H](CO)NC(=O)[C@H](Cc1c[nH]c2ccccc12)NC(=O)[C@H](Cc1cnc[nH]1)NC(=O)[C@@H]1CCC(=O)N1)C(=O)N[C@@H](CCCN=C(N)N)C(=O)N1CCC[C@H]1C(=O)NCC(N)=O	·	-2.3%	·	·
COc1cccc(-c2nc(N3CCN(C)CC3)c3ccccc3n2)c1	·	-0.4%	·	-36.7%
SMILES	GLA inh pH 4.5	aGal spleen mod	HTT aggregate	HTT ATP protect
COc1cc(O)c(C(=O)/C=C/c2ccc(OC)c(O)c2)c(OC)c1	-3.4	-20.8%	·	-96.6%
COc1cccc(C(=O)Oc2c(CN3CCOCC3)cc(Cl)c3cccnc23)c1	7.8	2.7%	11.2µM*	-92.6%[10 µM]
CCSc1nnc(NC(=O)C(C)(C(F)(F)F)C(F)(F)F)s1	-4.1	-2.6%	25.1µM*	-44.1%
Fc1ccc(Nc2ncnc3sc4c(c23)CCC4)cc1F	3.0	-9.8%	10µM*	-18.5%[10 µM]
COCc1ccc([C@@H]2C[C@H]3CN(Cc4cccnc4)C(=O)[C@]34CCCN24)o1	8.8	0.7%	-28.1%[9.22 µM]	-18.2%[10 µM]
Oc1ccccc1Cn1c(-c2ccccc2O)nc2ccccc21	0.1	8.9%	25.1µM*	-6.9%
Cc1ccccc1NC(=S)NCc1ccccc1	-0.9	-9.4%	?	5.62µM*
O=C(N/N=C/c1sc2ccccc2c1O)c1ccccc1	-4.8	3.0%	3.16µM*	-79.2%[10 µM]
COCCn1c(N2CCN(c3ccccc3)CC2)nc2c1c(=O)n(C)c(=O)n2C	1.7	2.5%	19.1%[9.22 µM]	2µM*
CCCCCCCC/C=C\CCCCCCCC(=O)N(CCO)CCO	·	-25.0%	·	4.7%
CC(C)=CCC1C(=O)N(c2ccccc2)N(c2ccccc2)C1=O	·	·	20.1%	72.5%
Cc1nc2sc(C(N)=O)c(N)c2c(C)c1CC(=O)c1ccccc1	-3.7	-12.9%	3.55µM*	-41.2%
C=CCn1c(CNc2ccccc2)nnc1SCC(=O)N/N=C/c1ccccc1O	-1.2	5.5%	17.8µM*	-48.9%
Nc1cc(-c2ccc(Cl)cc2)nn1S(=O)(=O)c1cccc2nsnc12	1.3	6.1%	?	-28.9%
CC(C)(C)C(=O)NC(=S)NNC(=O)c1sc2ccccc2c1Cl	-5.6	1.7%	10µM*	-27.3%[10 µM]
O=S1(=O)C=C(Sc2nnc(-c3ccccc3)o2)c2ccccc21	-0.4	6.6%	4.47µM*	-114.2%
COc1cc(OC)cc(C2=Nn3c(nnc3-c3ccccc3OC)SC2)c1	·	7.1%	·	·
CCN(CC)c1ccc(-c2nn3c(-c4n[nH]c5c4CCC5)nnc3s2)cc1	5.1	?	12.6µM*	-93.7%
CCC/C=C1\CCCOC(C(=O)NCc2ccccc2)(C(F)(F)F)C1 (configuration not stated)	·	6.5%	·	·
Cc1ccc(SC[C@H](c2ccccc2)N2CCN(CCc3ccccc3)CCC2=O)cc1	-13.9	-2.5%	-25.1%[9.22 µM]	-4.6%[10 µM]
CC(C)(C)OC(=O)NCCc1nnc(S(=O)(=O)Cc2ccc(Cl)cc2Cl)o1	-17.1	?	20µM*	10.4%[0.074 µM]
NC(=NCc1ccc(Cl)cc1Cl)NC(=O)c1nc(Cl)c(N)nc1N	·	?	·	3.1%
CCSc1nnc(NC(=O)c2ccc(Br)s2)s1	-10.1	-12.7%	-23.6%	-10.6%
CCCCCn1c(=O)[nH]c2cc(C(=O)N3CCN(Cc4ccc5c(c4)OCO5)CC3)ccc2c1=O	4.9	13.6%	8.91µM*	-14.1%
CC1(C)CC(N2CCCC2)=CC(=[N+]2CCCC2)C1	-22.9	4.7%	13.4%	-4.6%[10 µM]
COc1cc(/C=C(\C#N)C(=O)Nc2nnc(C(F)(F)F)s2)ccc1OCc1ccc(C(F)(F)F)cc1C(F)(F)F	·	-10.3%	·	·
C=CCSC(=C(C#N)C#N)c1cc2c([nH]1)CCCC2	-5.9	1.8%	?	11.2µM*
COc1cccc(-c2nnc3n2N=C(c2c(OC)cccc2OC)CS3)c1	·	3.4%	·	·
